According to PubChem BioAssay (NCI):
Compounds without any hit were thinned out: in the full panel of roughly 83,000, 20% have a hit.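 Each cell line was grown in a 96-well plate and treated with one concentration of compound for 48 hours. Values below 10 were considered active.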 Activity calls are given as the source filed them.

Columns and labels:
Assay in all cases: NCI-60 one-dose screen, 48 h (100 = growth as untreated, 0 = no growth, -100 = all killed)
Conditions in all cases: 10 µM unless noted
DU-145 prostate = test system: DU-145 prostate
K-562 leukemia = test system: K-562 leukemia
MALME-3M melanoma = test system: MALME-3M melanoma
MDA-MB-231 breast = test system: MDA-MB-231 breast
RXF 393 renal = test system: RXF 393 renal
SF-268 CNS = test system: SF-268 CNS
SF-295 CNS = test system: SF-295 CNS
SF-539 CNS = test system: SF-539 CNS
UACC-257 melanoma = test system: UACC-257 melanoma
M14 melanoma = test system: M14 melanoma
HCT-15 colon = test system: HCT-15 colon
HT29 colon = test system: HT29 colon
SNB-75 CNS = test system: SNB-75 CNS
SNB-19 CNS = test system: SNB-19 CNS
U251 CNS = test system: U251 CNS
PC-3 prostate = test system: PC-3 prostate
SK-MEL-5 melanoma = test system: SK-MEL-5 melanoma
UACC-62 melanoma = test system: UACC-62 melanoma
LOX IMVI melanoma = test system: LOX IMVI melanoma
SK-MEL-28 melanoma = test system: SK-MEL-28 melanoma

Measured: growth

CCN(CC)CCCC(Nc1c2ccc(Cl)cc2nc2ccc(OC)cc12)c1ccncc1 (stereo not given)
inactive: DU-145 prostate 70.6% | K-562 leukemia 32.6% | MALME-3M melanoma 76.7% | MDA-MB-231 breast 59.3% | RXF 393 renal 65.4% | SF-268 CNS 77.8% | SF-295 CNS 89.9% | SF-539 CNS 62.9% | UACC-257 melanoma 114% | M14 melanoma 113% | HCT-15 colon 54.8% | HT29 colon 43.7% | SNB-75 CNS 87% | SNB-19 CNS 81% | U251 CNS 79.3% | PC-3 prostate 66.6% | SK-MEL-5 melanoma 88.4% | UACC-62 melanoma 103% | LOX IMVI melanoma 63% | SK-MEL-28 melanoma 85.6%

CC/C(=C(/c1ccc(Cl)cc1)c1ccc(OCCN2CCCCCC2)cc1)c1ccccc1
inactive: DU-145 prostate 97.2% | K-562 leukemia 19.8% | MALME-3M melanoma 98.5% | MDA-MB-231 breast 83% | RXF 393 renal 72.5% | SF-268 CNS 81.6% | SF-295 CNS 98.3% | SF-539 CNS 84.3% | UACC-257 melanoma 92.4% | M14 melanoma 81.6% | HCT-15 colon 35.3% | HT29 colon 17% | SNB-75 CNS 107% | SNB-19 CNS 83% | U251 CNS 62.4% | PC-3 prostate 63.3% | SK-MEL-5 melanoma 79.6% | UACC-62 melanoma 87% | LOX IMVI melanoma 68.5% | SK-MEL-28 melanoma 95.7%

O=c1c2cccc3c(N4CCOCC4)ccc(c32)c2nc3ccccc3n12
inactive: DU-145 prostate 109% | K-562 leukemia 80% | MALME-3M melanoma 97.7% | MDA-MB-231 breast 82% | RXF 393 renal 131% | SF-268 CNS 109% | SF-295 CNS 86.3% | SF-539 CNS 90.5% | UACC-257 melanoma 96.2% | M14 melanoma 104% | HCT-15 colon 81% | HT29 colon 93.7% | SNB-75 CNS 79.1% | SNB-19 CNS 95.8% | U251 CNS 90.7% | PC-3 prostate 99.9% | SK-MEL-5 melanoma 73.4% | UACC-62 melanoma 62.1% | LOX IMVI melanoma 84.8% | SK-MEL-28 melanoma 107%

CS(=O)(=O)c1ccc(/C(=N/NC(N)=S)c2ccc(F)cc2)cc1
inactive: DU-145 prostate 108% | K-562 leukemia 85.1% | MALME-3M melanoma 104% | MDA-MB-231 breast 107% | RXF 393 renal 85.1% | SF-268 CNS 98.8% | SF-295 CNS 106% | SF-539 CNS 102% | UACC-257 melanoma 102% | M14 melanoma 104% | HCT-15 colon 98.4% | HT29 colon 107% | SNB-75 CNS 93.1% | SNB-19 CNS 99.9% | U251 CNS 107% | PC-3 prostate 103% | SK-MEL-5 melanoma 102% | UACC-62 melanoma 101% | LOX IMVI melanoma 101% | SK-MEL-28 melanoma 114%

CC(C)(C)n1cc(-c2ccnc(NCCNS(=O)(=O)c3ccc(C(F)(F)F)cc3)c2)c(-c2ccccc2)n1
inactive: DU-145 prostate 99.2% | K-562 leukemia 44.3% | MALME-3M melanoma 109% | MDA-MB-231 breast 92.1% | RXF 393 renal 87.8% | SF-268 CNS 95.3% | SF-295 CNS 83.7% | SF-539 CNS 82.2% | UACC-257 melanoma 104% | M14 melanoma 88.8% | HCT-15 colon 75.6% | HT29 colon 53.7% | SNB-75 CNS 80.9% | SNB-19 CNS 101% | U251 CNS 75.4% | PC-3 prostate 65.8% | SK-MEL-5 melanoma 80.7% | UACC-62 melanoma 80.9% | LOX IMVI melanoma 93.1% | SK-MEL-28 melanoma 100%

C=CCn1c(SCC(=O)Nc2ccc(C(=O)/C=C/c3ccc(Cl)cc3)cc2)nnc1-c1ccc(Cl)c(Cl)c1
inactive: DU-145 prostate 92.2% | K-562 leukemia 50.4% | MALME-3M melanoma 85.2% | MDA-MB-231 breast 85.2% | RXF 393 renal 75.1% | SF-268 CNS 80.4% | SF-295 CNS 93.9% | SF-539 CNS 87% | UACC-257 melanoma 93.9% | M14 melanoma 80.1% | HCT-15 colon 78.8% | HT29 colon 71.6% | SNB-75 CNS 73.9% | SNB-19 CNS 85.3% | U251 CNS 81% | PC-3 prostate 51.8% | SK-MEL-5 melanoma 82.3% | UACC-62 melanoma 62.4% | LOX IMVI melanoma 72.2% | SK-MEL-28 melanoma 101%

Oc1cccc2c1NCCC2
inactive: DU-145 prostate 34.8% | K-562 leukemia 13.5% | RXF 393 renal 43.9% | SF-268 CNS 35.3% | SF-539 CNS 26.4% | UACC-257 melanoma 12.4% | M14 melanoma 31.4% | HCT-15 colon 21.4% | HT29 colon 79.5% | SNB-19 CNS 14.9% | U251 CNS 14.7% | LOX IMVI melanoma 16.4% | SK-MEL-28 melanoma 49.5%
active: MALME-3M melanoma -0.428% | MDA-MB-231 breast 6.35% | SF-295 CNS 0.338% | SNB-75 CNS 0.864% | PC-3 prostate 9.22% | SK-MEL-5 melanoma -51.2% | UACC-62 melanoma 5.24%
